# The supplement of paper PMC8728848
# This excerpt belongs to a sample that is enriched for the strongest signals.
# B1: YghJ (Escherichia coli), E3PJ90 (protein)
# chain: MNKKFKYKKSLLAAILSATLLAGCDGGGSGSSSDTPPVDSGTGSLPEVKPDPTPNPEPTPEPTPDPEPTPEPIPDPEPTPEPEPEPVPTKTGYLTLGGSQRVTGATCNGESSDGFTFKPGEDVTCVAGNTTIATFNTQSEAARSLRAVEKVSFSLEDAQELAGSDDKKSNAVSLVTSSNSCPANTEQVCLTFSSVIESKRFDSLYKQIDLAPEEFKKLVNEEVENNAATDKAPSTHTSPVVPVTTPGTKPDLNASFVSANAEQFYQYQPTEIILSEGRLVDSQGYGVAGVNYYTNSGRGVTGENGEFSFSWGEAISFGIDTFELGSVRGNKSTIALTELGDEVRGANIDQLIHRYSTTGQNNTRVVPDDVRKVFAEYPNVINEIINLSLSNGATLGEGEQVVNLPNEFIEQFNTGQAKEIDTAICAKTDGCNEARWFSLTTRNVNDGQIQGVINKLWGVDTNYKSVSKFHVFHDSTNFYGSTGNARGQAVVNISNAAFPILMARNDKNYWLAFGEKRAWDKNELAYITEAPSIVRPENVTRETASFNLPFISLGQVGDGKLMVIGNPHYNSILRCPNGYSWNGGVNKDGQCTLNSDPDDMKNFMENVLRYLSNDRWLPDAKSSMTVGTNLETVYFKKHGQVLGNSAPFAFHKDFTGITVKPMTSYGNLNPDEVPLLILNGFEYVTQWGSDPYSIPLRADTSKPKLTQQDVTDLIAYMNKGGSVLIMENVMSNLKEESASGFVRLLDAAGLSMALNKSVVNNDPQGYPDRVRQRRSTPIWVYERYPAVDGKPPYTIDDTTKEVIWKYQQENKPDDKPKLEVASWQEEVEGKQVTQFAFIDEADHKTPESLAAAKQRILDAFPGLEVCKDSDYHYEVNCLEYRPGTDVPVTGGMYVPQYTQLDLSADTAKAMLQAADLGTNIQRLYQHELYFRTNGRQGERLNSVDLERLYQNMSVWLWNETKYRYEEGKEDELGFKTFTEFLNCYTNNAYVGTQCSAELKKSLIDNKMIYGEESSKAGMMNPSYPLNYMEKPLTRLMLGRSWWDLNIKVDVEKYPGVVNTNGETVTQNINLYSAPTKWFAGNMQSTGLWAPAQQEVSIESKSTVPVTVTVALADDLTGREKHEVSLNRPPRVTKTYDLKANDKVTFKVPYGGLIYIKGDSKEVQSADFTFTGVVKAPFYKDGKWQHDLNSPAPLGELESASFVYTTPKKNLNASNYTGGLEQFANDLDTFASSMNDFYGRDSEDGKHRMFTYKNLPGHKHRFANDVQISIGDAHSGYPVMNSSFSPNSTTLPTTPLNDWLIWHEVGHNAAETPLTVPGATEVANNVLALYMQDRYLGKMNRVADDITVAPEYLEESNGQAWARGGAGDRLLMYAQLKEWAEKNFDIKKWYPDGTPLPEFYSEREGMKGWNLFQLMHRKARGDEVSNDKFGGKNYCAESNGNAADTLMLCASWVAQTDLSEFFKKWNPGANAYQLPGASEMSFEGGVSQSAYNTLASLDLPKPEQGPETINQVTEHKMSAE
# Assays:
# Test in all cases: glycan array binding signal (z-score within array); higher = stronger binding
# Details in all cases: glycan notation: IUPAC condensed, linker removed
# [1] = biological target: Gal6S(b1-3)GlcNAc
# Summary of the method: (§1)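 The binding signal is a Z-score computed within each array. Data were drawn from 3228 arrays in the Consortium for Functional Glycomics database, restricted to those with a known protein sequence. Scores were averaged over arrays of the same protein sequence at different concentrations or buffers, and over linkers, and negative values can be taken as non-binding.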
# [2] = biological target: Gal6S(b1-3)GlcNAc6S
# Summary of the method: as §1
# [3] = biological target: GalNAc(b1-4)GlcNAc
# Summary of the method: as §1
# [4] = biological target: GalNAc(b1-4)GlcNAc6S
# Summary of the method: as §1
# [5] = biological target: GlcNAc(b1-2)Man(a1-3)[GlcNAc(b1-2)Man(a1-6)]Man(b1-4)GlcNAc(b1-4)GlcNAc
# Summary of the method: as §1
# [6] = biological target: GlcNAc(b1-2)[GlcNAc(b1-4)]Man(a1-3)[GlcNAc(b1-4)][GlcNAc(b1-2)[GlcNAc(b1-6)]Man(a1-6)]Man(b1-4)GlcNAc(b1-4)GlcNAc
# Summary of the method: as §1
# [7] = biological target: GlcNAc(b1-3)Fuc
# Summary of the method: as §1
# [8] = biological target: GlcNAc(b1-3)Gal(b1-4)GlcNAc(b1-3)Gal(b1-4)GlcNAc(b1-3)Gal(b1-4)GlcNAc(b1-3)Gal(b1-4)GlcNAc(b1-2)Man(a1-3)[GlcNAc(b1-3)Gal(b1-4)GlcNAc(b1-3)Gal(b1-4)GlcNAc(b1-3)Gal(b1-4)GlcNAc(b1-3)Gal(b1-4)GlcNAc(b1-2)Man(a1-6)]Man(b1-4)GlcNAc(b1-4)GlcNAc
# Summary of the method: as §1
# [9] = biological target: GlcNAc(b1-3)Gal(b1-4)GlcNAc(b1-3)[GlcNAc(b1-3)Gal(b1-4)GlcNAc(b1-3)]GalNAc
# Summary of the method: as §1
# [10] = biological target: GlcNAc(b1-3)Gal(b1-4)GlcNAc(b1-6)[GlcNAc(b1-3)]Gal(b1-4)GlcNAc
# Summary of the method: as §1
# [11] = biological target: GlcNAc(b1-6)GalNAc
# Summary of the method: as §1
# [12] = biological target: Kdn(a2-3)Gal(b1-4)[Fuc(a1-3)]GlcNAc
# Summary of the method: as §1
# [13] = biological target: Man(a1-3)[Man(a1-6)]Man(a1-6)[Man(a1-3)]Man
# Summary of the method: as §1
# [14] = biological target: Neu5Ac(a2-3)Gal(b1-3)GlcNAc(b1-3)GalNAc
# Summary of the method: as §1
# [15] = biological target: Neu5Ac(a2-3)Gal(b1-3)GlcNAc6S
# Summary of the method: as §1
# [16] = biological target: Neu5Ac(a2-3)Gal(b1-4)GlcNAc(b1-3)Gal(b1-3)GlcNAc
# Summary of the method: as §1
# [17] = biological target: Neu5Ac(a2-3)Gal(b1-4)GlcNAc(b1-3)Gal(b1-4)GlcNAc(b1-3)Gal(b1-4)GlcNAc(b1-2)Man(a1-3)[Neu5Ac(a2-3)Gal(b1-4)GlcNAc(b1-3)Gal(b1-4)GlcNAc(b1-3)Gal(b1-4)GlcNAc(b1-2)Man(a1-6)]GalNAc
# Summary of the method: as §1
# [18] = biological target: Neu5Ac(a2-3)Gal(b1-4)[Fuc(a1-3)]GlcNAc(b1-3)Gal
# Summary of the method: as §1
# [19] = biological target: Neu5Ac(a2-6)Gal(b1-4)GlcNAc(b1-2)Man(a1-3)Man(b1-4)GlcNAc(b1-4)GlcNAc
# Summary of the method: as §1
# [20] = biological target: Neu5Ac(a2-6)Gal(b1-4)GlcNAc(b1-6)[Gal(b1-3)]GalNAc
# Summary of the method: as §1
# [21] = biological target: Neu5Ac(a2-8)Neu5Ac(a2-3)Gal(b1-4)GlcNAc
# Summary of the method: as §1
# [22] = biological target: Neu5Ac(a2-8)Neu5Ac(a2-3)[Gal(b1-3)GalNAc(b1-4)]Gal(b1-4)Glc
# Summary of the method: as §1
# [23] = biological target: Neu5Ac(a2-8)Neu5Gc(a2-3)Gal(b1-4)GlcNAc
# Summary of the method: as §1
# [24] = biological target: Neu5Gc(a2-6)Gal(b1-4)GlcNAc
# Summary of the method: as §1
# [25] = biological target: Neu5Gc(b2-6)Gal(b1-4)GlcNAc
# Summary of the method: as §1
binder,measurement,setting,value
B1,glycan array binding signal (z-score),[1],0.437
same,glycan array binding signal (z-score),[2],2.04
same,glycan array binding signal (z-score),[3],1.36
same,glycan array binding signal (z-score),[4],0.943
same,glycan array binding signal (z-score),[5],0.16
same,glycan array binding signal (z-score),[6],-0.048
same,glycan array binding signal (z-score),[7],-0.862
same,glycan array binding signal (z-score),[8],4.26
same,glycan array binding signal (z-score),[9],2.97
same,glycan array binding signal (z-score),[10],-1.26
same,glycan array binding signal (z-score),[11],-1.05
same,glycan array binding signal (z-score),[12],-0.222
same,glycan array binding signal (z-score),[13],-1.22
same,glycan array binding signal (z-score),[14],-0.159
same,glycan array binding signal (z-score),[15],-0.847
same,glycan array binding signal (z-score),[16],0.515
same,glycan array binding signal (z-score),[17],2.64
same,glycan array binding signal (z-score),[18],-1.23
same,glycan array binding signal (z-score),[19],-1
same,glycan array binding signal (z-score),[20],-1.4
same,glycan array binding signal (z-score),[21],5.47
same,glycan array binding signal (z-score),[22],0.298
same,glycan array binding signal (z-score),[23],-0.939
same,glycan array binding signal (z-score),[24],-0.154
same,glycan array binding signal (z-score),[25],3.37
